In the supplement of paper PMC6555819:

Columns and labels:
Assay in all cases: PBM binding z-score (relative to random genomic background probes); higher = stronger binding; sequences stand for … in GC…GCGATTGACAGCGTAGAATGAAGG
[1] = system: FXR:RXRa (NR concentration 270 nM, RXRa partner concentration 90 nM)
Method in brief: (§1)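 Antibodies against each partner of ligand-free nuclear receptor dimers (one per run) detected binding on custom Agilent 4×180K protein-binding microarrays after 1 h incubation. The double-stranded probes had 34-nt variable regions carrying direct-repeat seeds, single-nucleotide variants, half-site ablations and random human genomic background sequences. Binding z-scores, from regression-normalized fluorescence, use the random background probes as reference.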

[2] = system: LXRa:RXRa (NR concentration 270 nM, RXRa partner concentration 90 nM)
Method in brief: as §1

[3] = system: LXRa homodimer (NR concentration 270 nM)
Method in brief: as §1

[4] = system: LXRb:RXRa (NR concentration 270 nM, RXRa partner concentration 90 nM)
Method in brief: as §1

[5] = system: LXRb homodimer (NR concentration 270 nM)
Method in brief: as §1

[6] = system: PPARa:RXRa (NR concentration 270 nM, RXRa partner concentration 90 nM)
Method in brief: as §1

[7] = system: PPARg:RXRa (NR concentration 180 nM, RXRa partner concentration 90 nM)
Method in brief: as §1

[8] = system: PPARg:RXRa 270nM:90nM, anti-RXR (NR concentration 270 nM, RXRa partner concentration 90 nM)
Method in brief: as §1

[9] = system: PPARg:RXRa 30nM:10nM, anti-RXR (NR concentration 30 nM, RXRa partner concentration 10 nM)
Method in brief: as §1

[10] = system: PPARg:RXRa 90nM:30nM, anti-RXR (NR concentration 90 nM, RXRa partner concentration 30 nM)
Method in brief: as §1

[11] = system: PPARg:RXRa DBDmut IVT, anti-RXR (DBD mutation: RXRa K156A/R161A, NR concentration 270 nM, RXRa partner concentration 90 nM)
Method in brief: as §1

[12] = system: PPARg:RXRa IVT, anti-PPARg (NR concentration 270 nM, RXRa partner concentration 90 nM)
Method in brief: as §1

[13] = system: PPARg DBDmut:RXRa IVT, anti-PPARg (DBD mutation: PPARg1 K132A/R137A, NR concentration 270 nM, RXRa partner concentration 90 nM)
Method in brief: as §1

[14] = system: PPARg DBDmut IVT, anti-PPARg (DBD mutation: PPARg1 K132A/R137A, NR concentration 270 nM)
Method in brief: as §1

[15] = system: PPARg homodimer (NR concentration 180 nM)
Method in brief: as §1

[16] = system: PXR:RXRa (NR concentration 270 nM, RXRa partner concentration 90 nM)
Method in brief: as §1

[17] = system: PXR homodimer (NR concentration 270 nM)
Method in brief: as §1

[18] = system: RARa:RXR (NR concentration 270 nM, RXRa partner concentration 90 nM)
Method in brief: as §1

[19] = system: RARa homodimer (NR concentration 270 nM)
Method in brief: as §1

[20] = system: RARb:RXRa (NR concentration 270 nM, RXRa partner concentration 90 nM)
Method in brief: as §1

Sequence	PBM binding z-score [1]	PBM binding z-score [2]	PBM binding z-score [3]	PBM binding z-score [4]	PBM binding z-score [5]	PBM binding z-score [6]	PBM binding z-score [7]	PBM binding z-score [8]	PBM binding z-score [9]	PBM binding z-score [10]	PBM binding z-score [11]	PBM binding z-score [12]	PBM binding z-score [13]	PBM binding z-score [14]	PBM binding z-score [15]	PBM binding z-score [16]	PBM binding z-score [17]	PBM binding z-score [18]	PBM binding z-score [19]	PBM binding z-score [20]
GCTAGCAGGCCAGTTGGGTCACTCAATGACGGGC	-0.488	-0.319	-0.976	-0.381	-1.51	0.54	0.164	0.0245	-0.726	-0.378	0.163	0.353	-1.62	-2.01	-0.447	-0.0174	-0.643	0.497	-0.946	1.27
GATACAGGGTCAGCTAGAGGCTAGAGTATGGAAA	4.9	2.5	-0.262	2.16	-0.533	4.51	3.64	3.06	0.467	1.89	0.581	2.17	-0.0888	-0.495	2.09	2.29	-0.0961	3.58	1.14	3.88
TCTTGGAGATCAACAGGAGGTTAAGAAAGATCGA	0.373	1.25	-0.0581	0.942	-0.782	1.44	0.02	1.23	2.38	1.62	0.986	0.364	0.0727	0.526	-0.163	1.09	-0.208	1.41	-0.417	0.374
ATCTCTAAGTAAAGATAGTTCAGTGAATGCAAAT	0.825	1.03	0.571	0.658	0.588	0.429	0.449	0.18	0.359	0.14	0.013	-0.072	0.975	1.08	1.3	0.808	0.715	1.08	1.41	0.426
GCTAGTTGGTCAGTAAAAGGTCACTCACCGGTCG	2.88	3.91	4.1	3.49	0.861	3.87	1.93	4.19	1.77	3.49	1.28	2.47	-0.335	0.0493	3.31	4.53	0.779	5.19	1.56	4.12
GCGACTGGGGCAAAGCAGATTACCATAAGGTTGG	-0.443	-0.606	-0.499	-0.352	-0.97	0.454	1.36	0.951	0.202	0.481	4.66	3.29	-0.663	-0.34	-0.207	-0.451	-0.273	-0.203	-0.607	0.381
ATCTCTGGGTAAGACTCAGTTCAGTGAAGAACGC	0.0881	0.209	0.369	0.319	0.684	0.1	0.0592	0.276	0.108	0.0741	1.16	1.22	0.795	0.645	0.772	1.16	1.54	0.0495	0.661	0.293
TCTATTAGTTAATTAGGGCAACCGAAACAGCGGA	0.524	0.526	0.315	0.637	0.558	2.73	2.2	2.94	3.88	3.37	4.63	5.38	1.64	1.52	0.99	0.546	0.152	0.998	1.68	1.04
GCTAGCAGACCATTTGGGTCACTCAATGACGGGC	-0.199	-0.301	-0.619	-0.213	-1.15	0.904	0.52	-0.0173	-0.573	-0.229	0.216	0.941	-0.491	-0.941	-0.202	0.0959	-0.826	0.598	-0.667	0.935
TCATATAGGTAAATGCTAGGTGAATGTCCGATCT	0.466	0.779	0.287	0.767	0.0198	1.39	0.932	2.17	3.49	2.66	3.97	2.57	0.725	1.15	0.769	0.548	0.635	1.02	1.27	0.461
CGAACTAGATCATTGACAGGACAGTGAATAGTAA	-0.0761	-0.268	0.18	-0.274	-0.0892	0.0131	0.572	-0.333	0.0975	0.113	1.8	0.856	0.569	0.266	0.538	0.285	-0.0589	0.3	0.92	0.0179
ATATGTAGCTTAGCTGGGGTCATTCAGACTAGGC	3.34	3.44	1.49	4.21	0.639	4.15	1.15	2.3	0.587	1.59	0.33	0.991	0.947	0.695	1.04	5.29	1.48	4.92	0.298	2.4
ACAGACAGGTGAGCGAAGGTAACTCAGCTGGACG	-0.11	-0.471	-0.638	-0.645	-0.759	0.0839	0.737	-0.0383	-0.389	0.269	0.465	0.783	0.567	-0.608	-0.706	-0.51	-0.963	0.056	-0.65	0.608
CCGACTGGGGCAGATAGGTTACCATACCATCCGG	-0.431	-0.25	0.171	-0.154	-1.16	0.179	0.914	0.44	-0.164	-0.0542	1.48	1.4	-1.44	-0.883	0.00162	-0.407	-0.499	0.117	-0.193	0.804
TCGAGTCGGTTAGTCGGGGCATTCAGCCAACATA	-0.133	-0.389	-0.468	0.0657	-0.884	0.295	-0.72	0.168	0.645	0.378	0.436	-0.0905	-0.814	-1.24	-0.388	-0.0849	-0.566	-0.027	-1.36	-0.00486
ATCTCTAGGTAACCAAGTTCAGGGAATGCCGAAC	0.126	0.821	0.817	0.638	0.621	1.28	0.946	1.03	0.158	0.596	3.23	2.89	0.704	1.55	0.857	2.04	1.49	0.735	0.329	1.15
CCAGACAGGTGAAAGGTAAATCAGTCTGGTACGC	0.431	0.642	-0.205	0.749	-0.327	3.27	5.01	5.7	4	6.32	1.86	2.8	0.0874	-1.06	2.52	0.697	-0.183	1.67	0.663	1.04
ATCGAAAGGTTGACGAGGTGAGTATACACCGTTT	1.11	0.773	-0.233	0.764	-0.00698	1.79	0.968	0.974	0.581	0.771	0.0825	1.03	0.76	1.04	0.684	0.914	0.374	1.25	0.63	1.79
